# Experimental data as given in ChEMBL document CHEMBL1157539, “Thousands of chemical starting points for antimalarial lead identification” (Nature, 2010).
# Test system: Plasmodium falciparum
# Assay: GSK_TCMDC: Inhibition of Plasmodium falciparum 3D7 in whole red blood cells, using parasite LDH activity as an index of growth. Test compounds present at 2uM
# Format: functional
row,Structure (SMILES),Inhibition [%]
1,Cl.Cn1ncc2c3c(CCN4CCC(NCc5cc6c(cn5)OCCO6)CC4)c(Cl)cnc3ccc21,95
2,Clc1nc2ccccn2c1C=Cc1ccc2ccccc2n1,86
3,N#Cc1ccc2c(c1)CCN(CCCn1c(-c3ccc4ccccc4c3)nc3ccncc31)CC2,100
4,CCCOc1ccc(NC(=O)c2cccs2)cc1Cl,88
5,Cc1ccc2nc(C)n(C3CCN(C(=O)Cc4ccccc4C)CC3)c2c1,100
6,CC1(C(=O)Nc2ccc([N+](=O)[O-])cc2O)CC2c3ccccc3C1c1ccccc12 (stereo not given),98
7,CCc1cn(C)c2c(N3CCCC3=O)cc(C(=O)N[C@@H](Cc3ccccc3)[C@H](O)CNC(C)(C)c3cccc(C(F)(F)F)c3)cc12,97
8,COc1ccccc1-n1c(SCC(=O)c2ccc3c(c2)CC(=O)N3C)nnc1-c1cccs1,95
9,Nc1oc2c(CN3CCCCCC3)c(O)ccc2c(=O)c1-c1nc2ccccc2s1,100
10,NCc1ccc(-c2ccccc2CNC2CCN(Cc3ccccc3)CC2)cc1.O=C(O)C(F)(F)F,94
11,CCC[C@@H]([C@@H](CC(C)C)C(=O)N[C@@H](CCCCNC(=O)c1ccccn1)C(=O)Nc1nccs1)N(O)C=O,100
12,N#Cc1ccc(N(CCOC(=O)c2ccc(Br)s2)Cc2ccccc2C(F)(F)F)cc1C(F)(F)F,82
13,CC[C@H](C)CNC(=O)c1cncc(-c2cccc(CNCCCc3ccccc3)c2)c1.O=C(O)C(F)(F)F,95
14,O=C(Nc1ccc(Cn2nc(Cl)c(N3CCCNCC3)cc2=O)cc1)c1ccc(-c2ccccc2)cc1.O=C(O)C(F)(F)F,87
15,Br.Oc1ccc(CCNCCCCNCCc2ccc(Cl)cc2)cc1O,94
16,COc1ccc2nccc([C@@H](O)CN3CCC(NCc4cc5ccccc5cn4)CC3)c2n1.O=C(O)C(=O)O,93
17,CC1(C)Cc2c([nH]c3ccccc23)C(CCCCCCCCC2=NC(C)(C)Cc3c2[nH]c2ccccc32)=N1.Cl,99
18,COc1ccccc1-c1ccc2nnc(SCC(=O)Nc3ccc4c(c3)OCCO4)n2n1,99
19,Cc1c(CNCCN2CCCCC2)c(C(=O)O)c(C)n1Cc1ccc(Cl)cc1,97
20,O=C(Nc1ccccc1F)NC1CCN(c2ccnc(Nc3ccc(F)cc3)n2)CC1,99

row,Structure (SMILES),Inhibition [%]
1,Clc1ccccc1CCNCC1CCN(CC2CCCCC2)CC1.O=C(O)C(F)(F)F,97
2,O=C(Nc1cccc(C(F)(F)F)c1)c1ccc(S(=O)(=O)NC2CCN(CC3CCCCC3)CC2)cc1.O=C(O)C(F)(F)F,83
3,Cc1ccc(NC(=O)N2CCC(n3c(-c4ccccc4)nc4cccnc43)CC2)cc1F,96
4,CCN(CC)CCN(Cc1ccc(-c2ccc(C(F)(F)F)cc2)cc1)C(=O)Cn1cc(CCCc2cccc(F)c2F)c(=O)c2ccccc21.O=C(O)C(O)C(O)C(=O)O,89
5,Cl.Nc1nc(N)c2c(Cl)c(N(Cc3ccccc3)Cc3ccccc3)ccc2n1,96
6,CN(C(=O)Nc1ccc(F)cc1)C1CCN(CCCCCNC(=O)/C=C/c2ccc(Cl)c(Cl)c2)CC1,89
7,Cc1cccc(CCNC(=O)c2cc(Br)cc(N3CCN(c4ccncc4)CC3)c2)c1.O=C(O)C(F)(F)F,96
8,Cl.N#Cc1ccc2c(c1)CCN(CCC1CCC(NC(=O)/C=C/c3ccc4[nH]ccc4c3)CC1)CC2 (stereo not given),93
9,Cc1[nH]c(C)c(-c2ccc(OCc3ccc(OC(F)(F)F)cc3)nc2)c(=O)c1Br,98
10,COc1ccc(CNCCCCCCNCCc2ccc(Cl)cc2)cc1OC.Cl,96
11,COc1ccc(-c2ccc(NC(=O)c3cccc(C#N)c3)cc2)cc1CN1CCC(O)CC1.O=C(O)C(F)(F)F,100
12,CN(C)c1cccc2c1nc(-c1ccco1)n2CCNCc1ccccc1.O=C(O)C(F)(F)F,98
13,N#Cc1ccc(-c2nc3c(N4CCCC4)cccc3n2CCNCc2ccccc2)cc1.O=C(O)C(F)(F)F,100
14,CCc1cc2c(cc1OCCN(C)C)N(C(=O)Nc1ccc(-c3ccncc3)c(Cl)c1)CC2,95
15,COc1ccccc1CNC(=O)CCn1c(=O)[nH]c2ccsc2c1=O,85
16,Cl.c1ccc2ncc(CNCCCCCCCCNCc3cnc4ccccc4c3)cc2c1,88
17,O=C(NCc1ccc(Cl)cc1)c1ccc(C(=O)NCC2CCCN2CC2CCCCC2)cc1.O=C(O)C(F)(F)F (stereo not given),97
18,NC1=NC(c2ccccc2)(c2ccccc2)C(=O)N1CCCCc1ccccc1.O=CO,96
19,Cc1[nH]c(C)c(-c2ccc(Br)cc2)c(=O)c1Cl,94
20,CCc1cccc(C)c1-n1nc(-c2cc(C(C)(C)C)oc2C)cc1N,95

# Test system: Plasmodium falciparum
# Assay: GSK_TCMDC: Inhibition of Plasmodium falciparum Dd2 in whole red blood cells, using parasite LDH activity as an index of growth. Test compounds present at 2uM
# Format: functional
row,Structure (SMILES),Inhibition [%]
1,Cl.Cn1ncc2c3c(CCN4CCC(NCc5cc6c(cn5)OCCO6)CC4)c(Cl)cnc3ccc21,34
2,Clc1nc2ccccn2c1C=Cc1ccc2ccccc2n1,75
3,N#Cc1ccc2c(c1)CCN(CCCn1c(-c3ccc4ccccc4c3)nc3ccncc31)CC2,97
4,CCCOc1ccc(NC(=O)c2cccs2)cc1Cl,86
5,Cc1ccc2nc(C)n(C3CCN(C(=O)Cc4ccccc4C)CC3)c2c1,100
6,CC1(C(=O)Nc2ccc([N+](=O)[O-])cc2O)CC2c3ccccc3C1c1ccccc12 (stereo not given),16
7,CCc1cn(C)c2c(N3CCCC3=O)cc(C(=O)N[C@@H](Cc3ccccc3)[C@H](O)CNC(C)(C)c3cccc(C(F)(F)F)c3)cc12,97
8,COc1ccccc1-n1c(SCC(=O)c2ccc3c(c2)CC(=O)N3C)nnc1-c1cccs1,55
9,Nc1oc2c(CN3CCCCCC3)c(O)ccc2c(=O)c1-c1nc2ccccc2s1,99
10,NCc1ccc(-c2ccccc2CNC2CCN(Cc3ccccc3)CC2)cc1.O=C(O)C(F)(F)F,3
11,CCC[C@@H]([C@@H](CC(C)C)C(=O)N[C@@H](CCCCNC(=O)c1ccccn1)C(=O)Nc1nccs1)N(O)C=O,100
12,N#Cc1ccc(N(CCOC(=O)c2ccc(Br)s2)Cc2ccccc2C(F)(F)F)cc1C(F)(F)F,48
13,CC[C@H](C)CNC(=O)c1cncc(-c2cccc(CNCCCc3ccccc3)c2)c1.O=C(O)C(F)(F)F,0
14,O=C(Nc1ccc(Cn2nc(Cl)c(N3CCCNCC3)cc2=O)cc1)c1ccc(-c2ccccc2)cc1.O=C(O)C(F)(F)F,35
15,Br.Oc1ccc(CCNCCCCNCCc2ccc(Cl)cc2)cc1O,0
16,COc1ccc2nccc([C@@H](O)CN3CCC(NCc4cc5ccccc5cn4)CC3)c2n1.O=C(O)C(=O)O,14
17,CC1(C)Cc2c([nH]c3ccccc23)C(CCCCCCCCC2=NC(C)(C)Cc3c2[nH]c2ccccc32)=N1.Cl,88
18,COc1ccccc1-c1ccc2nnc(SCC(=O)Nc3ccc4c(c3)OCCO4)n2n1,5
19,Cc1c(CNCCN2CCCCC2)c(C(=O)O)c(C)n1Cc1ccc(Cl)cc1,93
20,O=C(Nc1ccccc1F)NC1CCN(c2ccnc(Nc3ccc(F)cc3)n2)CC1,63

row,Structure (SMILES),Inhibition [%]
1,Clc1ccccc1CCNCC1CCN(CC2CCCCC2)CC1.O=C(O)C(F)(F)F,38
2,O=C(Nc1cccc(C(F)(F)F)c1)c1ccc(S(=O)(=O)NC2CCN(CC3CCCCC3)CC2)cc1.O=C(O)C(F)(F)F,0
3,Cc1ccc(NC(=O)N2CCC(n3c(-c4ccccc4)nc4cccnc43)CC2)cc1F,85
4,CCN(CC)CCN(Cc1ccc(-c2ccc(C(F)(F)F)cc2)cc1)C(=O)Cn1cc(CCCc2cccc(F)c2F)c(=O)c2ccccc21.O=C(O)C(O)C(O)C(=O)O,20
5,Cl.Nc1nc(N)c2c(Cl)c(N(Cc3ccccc3)Cc3ccccc3)ccc2n1,2
6,CN(C(=O)Nc1ccc(F)cc1)C1CCN(CCCCCNC(=O)/C=C/c2ccc(Cl)c(Cl)c2)CC1,0
7,Cc1cccc(CCNC(=O)c2cc(Br)cc(N3CCN(c4ccncc4)CC3)c2)c1.O=C(O)C(F)(F)F,53
8,Cl.N#Cc1ccc2c(c1)CCN(CCC1CCC(NC(=O)/C=C/c3ccc4[nH]ccc4c3)CC1)CC2 (stereo not given),27
9,Cc1[nH]c(C)c(-c2ccc(OCc3ccc(OC(F)(F)F)cc3)nc2)c(=O)c1Br,97
10,COc1ccc(CNCCCCCCNCCc2ccc(Cl)cc2)cc1OC.Cl,0
11,COc1ccc(-c2ccc(NC(=O)c3cccc(C#N)c3)cc2)cc1CN1CCC(O)CC1.O=C(O)C(F)(F)F,84
12,CN(C)c1cccc2c1nc(-c1ccco1)n2CCNCc1ccccc1.O=C(O)C(F)(F)F,97
13,N#Cc1ccc(-c2nc3c(N4CCCC4)cccc3n2CCNCc2ccccc2)cc1.O=C(O)C(F)(F)F,99
14,CCc1cc2c(cc1OCCN(C)C)N(C(=O)Nc1ccc(-c3ccncc3)c(Cl)c1)CC2,7
15,COc1ccccc1CNC(=O)CCn1c(=O)[nH]c2ccsc2c1=O,75
16,Cl.c1ccc2ncc(CNCCCCCCCCNCc3cnc4ccccc4c3)cc2c1,4
17,O=C(NCc1ccc(Cl)cc1)c1ccc(C(=O)NCC2CCCN2CC2CCCCC2)cc1.O=C(O)C(F)(F)F (stereo not given),10
18,NC1=NC(c2ccccc2)(c2ccccc2)C(=O)N1CCCCc1ccccc1.O=CO,81
19,Cc1[nH]c(C)c(-c2ccc(Br)cc2)c(=O)c1Cl,77
20,CCc1cccc(C)c1-n1nc(-c2cc(C(C)(C)C)oc2C)cc1N,95
